Measurements reported in PubChem BioAssay (NCATS).
Where “and” joins values, the source holds several entries; their conditions need not be identical. Identical values can stand only once. Records with an inconclusive call do not appear. Calls of active or inactive are those of the source. Unless noted, calls follow the shape of the dose curve; as a rule, active = well fitted curve in the direction sought with a large enough effect; inconclusive = small, poorly fitted or top-dose-only effect, or another doubt; inactive = no such curve, though single readings can be large; an effect the other way counts as inactive or inconclusive.

What was measured:
[1] = AP1 Signaling Pathway (AID 357; active = well fitted curve in either direction with a large enough effect, not every such curve was filed as active; also: % is scaled to controls: 0 for no effect and ±100 for the full control effect)
Method in brief: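 ME-180 cells with beta-lactamase reporter under AP-1 response element, stimulated with EC50 EGF; compounds tested in titration series, 5 h at 37 °C. CCF4 substrate added 2.5 h at room temperature; 460/530 nm emission ratio gave %activity and AC50.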

[2] = target: Cytochrome P450 1A2 (Homo sapiens) (UniProt P05177); test: p450-cyp1a2 (AID 410; calls by dose curve; also: potency is read from the fitted curve at half-maximal effect)
Chain of Cytochrome P450 1A2 (Homo sapiens) (P05177 whole entry, looked up): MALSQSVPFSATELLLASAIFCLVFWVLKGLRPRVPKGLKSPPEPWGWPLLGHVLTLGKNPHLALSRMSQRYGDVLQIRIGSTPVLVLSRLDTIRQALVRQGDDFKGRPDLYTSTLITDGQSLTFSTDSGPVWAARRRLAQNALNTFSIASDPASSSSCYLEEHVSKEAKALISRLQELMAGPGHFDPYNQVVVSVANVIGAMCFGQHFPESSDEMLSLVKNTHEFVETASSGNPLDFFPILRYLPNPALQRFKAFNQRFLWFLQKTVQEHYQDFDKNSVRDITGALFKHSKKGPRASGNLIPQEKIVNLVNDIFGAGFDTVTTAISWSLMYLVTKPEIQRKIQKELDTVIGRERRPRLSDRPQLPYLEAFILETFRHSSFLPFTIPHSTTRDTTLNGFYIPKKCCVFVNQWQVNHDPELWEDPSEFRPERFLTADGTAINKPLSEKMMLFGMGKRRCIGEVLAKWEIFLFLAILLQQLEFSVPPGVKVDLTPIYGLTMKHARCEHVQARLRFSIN
Method in brief: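 Human CYP1A2 (20nM) demethylated Luciferin-ME at its Km (100uM) in 100mM KPO4. After 10 min compound preincubation, NADPH regeneration ran the reaction 60 min at room temperature. Luciferin was read by luminescence, normalized to 57 uM furafylline.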

[3] = NFAT Signaling Pathway (AID 444; active = well fitted curve in either direction with a large enough effect, not every such curve was filed as active;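 also: carbachol stimulus at about its EC50 of 1 µM final; % is scaled to controls: 0 for no effect and ±100 for the full control effect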); settings: Jurkat NFAT-bla M1, carbachol, beta-lactamase ratio, 5 h
Method in brief: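 Jurkat cells carrying an NFAT-driven β-lactamase reporter and co-transfected muscarinic M1 receptor were treated with compound plus carbachol (1 uM final, an EC50 level) for 5 h at 37 °C. CCF4 loading followed for 1 h at RT; 460/530 nm ratio gave %activity.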

[4] = Stat Signaling Pathway (AID 446; active = well fitted curve in either direction with a large enough effect, not every such curve was filed as active;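 also: ME-180 cervical cancer cells given 40 pM IL-6 alongside compound; SIE-controlled beta-lactamase reporter measured as 460/530 nm FRET emission ratio; % is scaled to controls: 0 for no effect and ±100 for the full control effect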)
Method in brief: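 ME-180 SIE-bla cells; overnight plating; cpd + IL-6 40 pM, 5 h, 37 C; LiveBLAzer 2.5 h RT; 460/530 nm emission ratio. Normalized to 300 pM IL-6 and 125 nM JAK inhibitor controls.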

[5] = target: Glucocorticoid receptor (Homo sapiens) (UniProt P04150); test: GR-GFP Redistribution (AID 450;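 active = compounds whose dose series gives a full or clear partial fitted curve of increased nuclear translocation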; also: potency is read from the fitted curve at half-maximal effect); settings: U2OS GR-GFP nuclear translocation, laser cytometry, 2 h
Chain of Glucocorticoid receptor (Homo sapiens) (P04150 whole entry, looked up, the tested form may be a part): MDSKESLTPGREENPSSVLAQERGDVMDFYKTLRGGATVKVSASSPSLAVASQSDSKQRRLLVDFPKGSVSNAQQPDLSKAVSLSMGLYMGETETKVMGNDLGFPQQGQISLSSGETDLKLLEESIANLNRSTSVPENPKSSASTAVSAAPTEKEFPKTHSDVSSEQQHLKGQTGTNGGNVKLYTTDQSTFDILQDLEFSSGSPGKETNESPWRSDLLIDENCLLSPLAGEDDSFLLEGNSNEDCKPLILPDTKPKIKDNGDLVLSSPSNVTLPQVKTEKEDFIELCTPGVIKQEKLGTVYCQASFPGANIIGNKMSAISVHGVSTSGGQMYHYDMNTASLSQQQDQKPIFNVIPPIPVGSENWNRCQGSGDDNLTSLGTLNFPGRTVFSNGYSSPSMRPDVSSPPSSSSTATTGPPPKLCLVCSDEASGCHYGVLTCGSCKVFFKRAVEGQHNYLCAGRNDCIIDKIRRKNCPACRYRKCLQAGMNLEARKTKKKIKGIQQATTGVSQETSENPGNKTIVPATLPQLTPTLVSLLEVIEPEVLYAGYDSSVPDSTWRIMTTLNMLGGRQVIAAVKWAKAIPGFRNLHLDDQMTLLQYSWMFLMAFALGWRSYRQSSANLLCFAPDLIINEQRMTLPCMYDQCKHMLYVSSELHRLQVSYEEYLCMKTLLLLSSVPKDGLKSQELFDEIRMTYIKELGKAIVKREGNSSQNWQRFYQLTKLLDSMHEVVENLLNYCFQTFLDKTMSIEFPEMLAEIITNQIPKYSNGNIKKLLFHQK

[6] = target: Glucocorticoid receptor (Homo sapiens) (UniProt P04150); test: GR-EFC Redistribution (AID 451; calls by dose curve; also: potency is read from the fitted curve at half-maximal effect); settings: CHO-K1 GR-EFC translocation, beta-gal luminescence, 2 h
Method in brief: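 CHO-K1 cells stably expressing nuclear-localized β-gal enzyme acceptor and GR fused C-terminally to the enzyme donor fragment; ligand-driven nuclear translocation restores β-gal by complementation. Compounds titrated up to 46 uM final, 2 h at 37 °C; luminescence read.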

[7] = target: Mitogen-activated protein kinase 10 (Mus musculus) (UniProt Q61831); test: JNK3 AlphaScreen Assay (AID 530; active = well fitted curve in either direction with a large enough effect, not every such curve was filed as active;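 also: kinase came from lysate of stimulated human HepG2 cells; signal reports phosphorylation of biotinylated GST-cJun 1-79 at Ser73 with 10 µM ATP; % is scaled to controls: 0 for no effect and ±100 for the full control effect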)
Method in brief: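 JNK3 came from HepG2 lysates pre-activated with IL-1beta and TNF-alpha and phosphorylated biotinylated GST-cJun (1-79) at 10 uM ATP, pH 7.6, room temperature. Compounds were titrated. AlphaScreen signal used anti-phospho-cJun (Ser73) antibody.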

[8] = target: 3',5'-cyclic-AMP phosphodiesterase 4B (Homo sapiens) (UniProt Q07343); test: qHTS Assay for Inhibitors of PDE-IV (AID 607; active = well fitted activation curve with a large enough effect in the main read-out, with a control signal flat, not every such curve was filed as active; also: % of control where 0% means no effect)
Chain of 3',5'-cyclic-AMP phosphodiesterase 4B (Homo sapiens) (Q07343 whole entry, looked up): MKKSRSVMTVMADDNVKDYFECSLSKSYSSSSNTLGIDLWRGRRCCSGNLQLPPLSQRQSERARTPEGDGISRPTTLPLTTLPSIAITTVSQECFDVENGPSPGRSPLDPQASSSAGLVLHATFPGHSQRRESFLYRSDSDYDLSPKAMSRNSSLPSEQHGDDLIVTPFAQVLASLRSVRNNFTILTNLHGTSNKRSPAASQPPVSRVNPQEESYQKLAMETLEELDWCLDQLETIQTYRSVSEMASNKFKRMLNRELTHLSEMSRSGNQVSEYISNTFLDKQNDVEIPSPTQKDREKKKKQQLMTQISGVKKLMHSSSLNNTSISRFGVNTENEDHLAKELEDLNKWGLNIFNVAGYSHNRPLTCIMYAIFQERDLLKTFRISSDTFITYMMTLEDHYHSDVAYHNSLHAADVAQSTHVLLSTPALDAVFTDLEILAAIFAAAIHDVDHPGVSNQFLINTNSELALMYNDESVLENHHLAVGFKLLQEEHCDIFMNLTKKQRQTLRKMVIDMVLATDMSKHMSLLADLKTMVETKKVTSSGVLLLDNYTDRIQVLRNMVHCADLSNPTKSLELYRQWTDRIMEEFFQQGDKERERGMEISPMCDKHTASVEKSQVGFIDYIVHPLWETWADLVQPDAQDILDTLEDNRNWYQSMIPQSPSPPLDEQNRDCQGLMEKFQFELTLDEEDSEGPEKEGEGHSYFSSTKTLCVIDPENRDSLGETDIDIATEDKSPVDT
Method in brief: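 ACTOne HEK293 cells carry a modified cAMP-gated CNG channel and express endogenous PDE4; plated 1000 cells/well, compounds up to 22.9 uM final. Membrane-potential dye fluorescence (ex 535/em 590) was read; parental cells received 10 uM forskolin + 100 uM RO 20-1724.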

[9] = target: Guanine nucleotide-binding protein G(i) subunit alpha-1 (Homo sapiens) (UniProt P63096); test: qHTS Assay for Inhibitors of RGS12 GoLoco Motif Activity (Green Fluorophore) (AID 879);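 also: 0% = labeled peptide with Gαi1 and full inhibition = labeled peptide alone without protein; negative values mean loss of peptide binding seen as reduced polarization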
Chain of Guanine nucleotide-binding protein G(i) subunit alpha-1 (Homo sapiens) (P63096 whole entry, looked up): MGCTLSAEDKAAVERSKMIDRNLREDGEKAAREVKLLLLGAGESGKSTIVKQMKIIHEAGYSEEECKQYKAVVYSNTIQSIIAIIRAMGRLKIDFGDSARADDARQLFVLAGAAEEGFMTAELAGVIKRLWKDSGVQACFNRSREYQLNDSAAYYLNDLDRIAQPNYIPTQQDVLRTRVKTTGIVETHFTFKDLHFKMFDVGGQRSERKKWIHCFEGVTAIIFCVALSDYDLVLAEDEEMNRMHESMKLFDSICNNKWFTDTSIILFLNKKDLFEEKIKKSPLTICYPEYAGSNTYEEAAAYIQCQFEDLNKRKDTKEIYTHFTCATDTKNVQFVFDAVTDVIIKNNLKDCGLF
Method in brief: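 Fluorescence polarization assay: 50 nM Gαi1 with 10 nM FITC-labeled RGS12 GoLoco peptide in 10 mM Tris pH 7.5, 150 mM NaCl, 0.1 mM GDP, 0.05% NP40, 10 min at room temperature with compound.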

[10] = target: Cytochrome P450 2C9 (Homo sapiens) (UniProt P11712); test: qHTS Assay for Inhibitors and Substrates of Cytochrome P450 2C9 (AID 883); also: % is scaled to controls: 0 for no effect and ±100 for the full control effect; nearly all actives have a fitted effect of over 60% in size
Chain of Cytochrome P450 2C9 (Homo sapiens) (P11712 whole entry, looked up): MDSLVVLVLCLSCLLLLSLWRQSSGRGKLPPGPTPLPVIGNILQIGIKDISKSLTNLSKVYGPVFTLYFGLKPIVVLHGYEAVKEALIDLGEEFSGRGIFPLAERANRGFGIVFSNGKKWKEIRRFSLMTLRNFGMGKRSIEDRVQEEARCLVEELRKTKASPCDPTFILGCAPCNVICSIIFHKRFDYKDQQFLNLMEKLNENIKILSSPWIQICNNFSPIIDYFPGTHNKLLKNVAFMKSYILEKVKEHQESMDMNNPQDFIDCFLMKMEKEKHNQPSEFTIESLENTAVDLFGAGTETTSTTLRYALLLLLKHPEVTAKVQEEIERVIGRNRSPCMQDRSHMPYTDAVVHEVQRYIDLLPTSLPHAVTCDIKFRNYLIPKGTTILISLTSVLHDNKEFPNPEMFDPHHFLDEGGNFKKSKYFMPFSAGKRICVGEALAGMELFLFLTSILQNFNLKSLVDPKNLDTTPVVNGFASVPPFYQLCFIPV
Method in brief: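 A luminogenic readout tracked human CYP2C9 (10nM) converting deoxyluciferin (100uM, at KM) in 25mM KPO4 during 60 min at 37C with regenerated NADPH. Values normalized to 57uM sulphaphenazole as complete inhibition.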

[11] = qHTS Assay for Identification of Small Molecule Antagonists for NFkB Signaling Pathway (AID 895; active = well fitted inhibition curve with a large enough effect in the signal ratio, with a control signal flat, not every such curve was filed as active; the % refers to the signal ratio; also: % is scaled to controls: 0 for no effect and ±100 for the full control effect)
Method in brief: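 NFkB-bla ME-180 cervical carcinoma cells with beta-lactamase reporter under NFkB response element; compounds added, then TNF alpha at 10 pM final (EC50), 5 h at 37 C. LiveBLAzer substrate 2 h, room temperature; emission 460/530 nm at 405 nm excitation.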

[12] = target: Muscarinic acetylcholine receptor M1 (Rattus norvegicus) (UniProt P08482); test: qHTS Assay for Antagonists of Acetylcholine Muscarinic M1 Receptor: Kinetic Measurement of Intracellular Calcium Response (AID 943);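 also: Fluo-4 calcium signal as peak divided by basal fluorescence over 4 min; nearly all actives have a fitted effect of over 75% in size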
Chain of Muscarinic acetylcholine receptor M1 (Rattus norvegicus) (P08482 whole entry, looked up): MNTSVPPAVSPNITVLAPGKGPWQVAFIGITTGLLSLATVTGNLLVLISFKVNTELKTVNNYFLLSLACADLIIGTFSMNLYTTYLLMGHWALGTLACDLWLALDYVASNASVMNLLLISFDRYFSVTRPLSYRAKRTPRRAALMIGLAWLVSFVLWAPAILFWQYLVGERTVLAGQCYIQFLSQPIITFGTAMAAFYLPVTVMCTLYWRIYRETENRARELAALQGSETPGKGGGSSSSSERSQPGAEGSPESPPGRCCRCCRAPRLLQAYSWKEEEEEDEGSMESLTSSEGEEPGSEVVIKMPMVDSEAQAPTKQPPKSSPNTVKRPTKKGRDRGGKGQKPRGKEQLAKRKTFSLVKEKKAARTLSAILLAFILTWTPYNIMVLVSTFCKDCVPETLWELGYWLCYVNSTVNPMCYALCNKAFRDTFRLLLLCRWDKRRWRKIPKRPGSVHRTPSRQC
Method in brief: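 CHO cells stably expressing rat M1 were loaded with no-wash Fluo-4 dye for 1 h at 37C, pre-incubated 10 min with compound, then challenged with EC80 carbachol (100 nM final); kinetic calcium read 4 min, peak/basal ratio.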

[13] = target: Muscarinic acetylcholine receptor M1 (Rattus norvegicus) (UniProt P08482); test: qHTS Assay for Antagonists of Acetylcholine Muscarinic M1 Receptor: Measurement of IP-One Response (AID 944); also: nearly all actives have a fitted effect of over 75% in size
Method in brief: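 CHO cells expressing rat M1 receptor, recovered overnight, were pre-incubated 10 min with compound, then stimulated 30 min with carbachol at EC80 (200 nM) in LiCl-containing buffer, pH 7.4. IP1 accumulation was read by HTRF (620/665 nm).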

[14] = target: Pyruvate kinase (Leishmania mexicana) (UniProt Q27686); test: qHTS Validation Assay for Inhibitors of Leishmania Mexicana Pyruvate Kinase (AID 945);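 also: 0% = DMSO only neutral control wells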
Method in brief: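 qHTS eight-point titrations against 0.2 nM LmPYK (E451W) in imidazole buffer pH 7.2 with 0.5 mM PEP, 0.1 mM ADP; 1 h, room temperature. Readout: PKLight luminescence, normalized to neutral DMSO wells.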

[15] = target: Pyruvate kinase PKM (Homo sapiens) (UniProt P14618); test: qHTS Assay for Activators of Human Muscle Pyruvate Kinase (AID 954; active = well fitted curve in the direction sought with a large enough effect, not every such curve was filed as active;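 also: 0% = uninhibited enzyme and -100% = no enzyme or full thiadiazolimine inhibition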)
Chain of Pyruvate kinase PKM (Homo sapiens) (P14618 whole entry, looked up): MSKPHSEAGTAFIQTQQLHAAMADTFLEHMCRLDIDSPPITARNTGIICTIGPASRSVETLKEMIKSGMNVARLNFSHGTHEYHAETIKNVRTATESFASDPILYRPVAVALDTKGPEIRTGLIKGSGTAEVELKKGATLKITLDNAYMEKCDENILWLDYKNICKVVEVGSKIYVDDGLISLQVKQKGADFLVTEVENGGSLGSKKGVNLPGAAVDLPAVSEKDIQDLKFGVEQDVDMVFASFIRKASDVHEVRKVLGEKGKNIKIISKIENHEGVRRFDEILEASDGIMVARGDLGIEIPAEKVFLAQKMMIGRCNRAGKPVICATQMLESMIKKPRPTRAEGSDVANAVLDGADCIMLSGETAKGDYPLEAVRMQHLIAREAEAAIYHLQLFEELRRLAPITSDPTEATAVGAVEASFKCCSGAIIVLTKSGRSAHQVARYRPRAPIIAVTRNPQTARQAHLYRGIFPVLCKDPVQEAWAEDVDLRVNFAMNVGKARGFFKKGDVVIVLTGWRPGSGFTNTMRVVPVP
Method in brief: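 Luminescence from a luciferase ATP-detection/stop reagent reported PKM2 activity. Reactions contained 0.1 nM purified human enzyme, 0.5 mM PEP, 0.1 mM ADP and 7 mM MgCl2 at pH 7.2, run 1 h at RT.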

[16] = target: Alpha-galactosidase (Coffea arabica) (UniProt Q42656); test: Counterscreen for Glucocerebrosidase Inhibitors: qHTS Assay for Coffee Bean alpha-Galactosidase at pH 4.5 (AID 957);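 also: plate controls were enzyme alone for no effect and no enzyme for full effect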
Chain of Alpha-galactosidase (Coffea arabica) (Q42656 whole entry, looked up): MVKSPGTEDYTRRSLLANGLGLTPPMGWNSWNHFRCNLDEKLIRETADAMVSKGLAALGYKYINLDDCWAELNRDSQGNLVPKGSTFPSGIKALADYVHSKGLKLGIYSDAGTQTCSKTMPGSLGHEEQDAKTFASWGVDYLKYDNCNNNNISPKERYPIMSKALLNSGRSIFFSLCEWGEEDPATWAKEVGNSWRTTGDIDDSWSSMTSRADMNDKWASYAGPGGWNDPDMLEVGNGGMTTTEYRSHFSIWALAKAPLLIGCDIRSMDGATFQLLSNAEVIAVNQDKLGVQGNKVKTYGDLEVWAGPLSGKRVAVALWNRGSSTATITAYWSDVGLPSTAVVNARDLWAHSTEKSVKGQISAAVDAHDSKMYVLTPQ
Method in brief: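 Green coffee bean enzyme (2 nM final) was incubated with compounds (0.7 nM to 77 uM) and 4-methylumbelliferyl alpha-D-galactopyranoside (80 uM final) in 50 mM citric acid, 0.005% Tween-20, pH 4.5, 20 min at room temperature; AC50 from Hill fits.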

[17] = target: Alpha-galactosidase A (Homo sapiens) (UniProt P06280); test: Counterscreen for Glucocerebrosidase Inhibitors: qHTS Assay for Human alpha-Galactosidase at pH 4.5 (AID 992); also: 0% is about no effect
Chain of Alpha-galactosidase A (Homo sapiens) (P06280 whole entry, looked up): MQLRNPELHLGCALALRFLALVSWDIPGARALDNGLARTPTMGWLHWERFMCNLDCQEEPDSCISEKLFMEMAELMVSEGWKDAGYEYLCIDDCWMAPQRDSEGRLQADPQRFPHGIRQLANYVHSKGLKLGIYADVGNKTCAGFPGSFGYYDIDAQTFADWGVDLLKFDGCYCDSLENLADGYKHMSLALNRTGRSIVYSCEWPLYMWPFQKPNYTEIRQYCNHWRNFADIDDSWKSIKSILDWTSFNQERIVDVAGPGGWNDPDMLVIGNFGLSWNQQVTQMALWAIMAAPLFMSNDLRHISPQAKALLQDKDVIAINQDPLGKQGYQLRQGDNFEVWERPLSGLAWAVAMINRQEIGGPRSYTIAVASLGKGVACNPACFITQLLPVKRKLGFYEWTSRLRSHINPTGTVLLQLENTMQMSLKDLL
Method in brief: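 Enzyme at 2 nM final was combined with compound (0.7 nM to 77 uM) and 80 uM 4-methylumbelliferyl alpha-D-galactopyranoside in 50 mM citric acid, 0.005% Tween-20, pH 4.5. After 20 min at room temperature, fluorescence was read (Ex 365/Em 440 nm); AC50 came from Hill fits.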

[18] = target: alpha-glucosidase (Oryza sativa, rice) (UniProt Q653V4); test: Counterscreen for Glucocerebrosidase Inhibitors: qHTS Assay for Rice alpha-Glucosidase at pH 5.0 (AID 997);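 also: 0% = full activity with enzyme and -100% = basal without enzyme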
Method in brief: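 Rice alpha-glucosidase (4 nM final) with 400 uM 4-methylumbelliferyl-alpha-D-glucopyranoside in citrate buffer pH 5.0, 20 min at room temperature, stopped at pH 10; fluorescence 365/440 nm, compounds 0.7 nM–77 uM, AC50 from Hill fits.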

[19] = target: Alpha-galactosidase (Coffea arabica) (UniProt Q42656); test: Counterscreen for Glucocerebrosidase Inhibitors: qHTS Assay for Coffee Bean alpha-Galactosidase at pH 5.9 (AID 998);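 also: plate controls were uninhibited enzyme for no effect and no-enzyme basal signal for full effect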
Method in brief: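 Green coffee bean enzyme (2 nM final) was incubated with compounds (0.7 nM–77 uM) and 4-methylumbelliferyl alpha-D-galactopyranoside (80 uM) in citrate buffer pH 5.9, 20 min at room temperature. High-pH stop; fluorescence 365/440 nm; AC50 from Hill fits.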

[20] = Validation of Assay for Modulators of Lamin A Splicing (AID 1459; active = well fitted curve in the direction sought with a large enough effect in the signal ratio; the % refers to the signal ratio;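 also: cells exposed to compound for two days before reading; 0% is about no effect; ratio rise marks activators and ratio drop marks inhibitors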)
Method in brief: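 S3 HeLa stably expressing lamin A-EGFP splicing minigene and DsRed2, 600 cells/well in Opti-MEM with 2% FBS, treated 48 h at 37C; laser-scanning cytometry gives GFP/RFP total intensity ratio; ancitabine positive control, 0.5% DMSO vehicle.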

COc1ccc2[nH]cc(CCN(C)C)c2c1
active: Potency [2] 15.8 µM
inactive: outcome [1] | activity change, negative = inhibition ([3]; at 17.2 µM (top of the series)) -12.1% | activity change, negative = inhibition ([3]; at 38 µM (top of the series)) -5.37% | outcome [4] | Potency [5] > 46 µM and > 20.6 µM | Potency [6] > 46 µM | outcome [7] | Potency [8] | outcome [9] | Potency [10] | Potency [11] | Potency [12] | Potency [13] | outcome [14] | outcome [15] | outcome [16] | outcome [17] | outcome [18] | outcome [19] | outcome [20]
